# Data taken from PubChem BioAssay (NCATS).
# Where “and” joins values, the source holds several entries; their conditions need not be identical. Identical values can stand only once. Results filed as inconclusive are left out. Where a call stands in place of a potency, no number is given. Calls of active or inactive are those of the source. Unless noted, the call rests on the fitted dose curve.
# Assays:
# [1] = Primary qHTS for small molecule stabilizers of the endoplasmic reticulum resident proteome: Secreted ER Calcium Modulated Protein (SERCaMP) assay (AID 1508630; active means well fitted curve in the direction sought with a large enough effect; an effect the other way counts as inactive or inconclusive); conditions: SH-SY5Y GLuc-SERCaMP (Gaussia luciferase released on ER calcium loss) secretion, thapsigargin, luminescence; series mostly up to 38.4 µM
# Procedure, shortened: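 The SH-SY5Y reporter protocol was run at 3 concentrations up to 38.3 uM (primary) or 11 concentrations (follow-up): 16 h compound, 100 nM thapsigargin for 4 h, then extracellular luciferase luminescence.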
# Papain (Carica papaya) = Papain (Carica papaya) (UniProt P00784); test: Primary qHTS assay for inhibitors of the protease papain (AID 1645873; active means well fitted curve in the direction sought with a large enough effect; an effect the other way counts as inactive or inconclusive;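 further: papain turnover of Z-FR-AMC read as the AMC fluorescence gain over 10 min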); conditions: papain Z-FR-AMC cleavage, AMC fluorescence; series mostly up to 49.8 µM
# Chain of Papain (Carica papaya) (P00784 whole entry, looked up): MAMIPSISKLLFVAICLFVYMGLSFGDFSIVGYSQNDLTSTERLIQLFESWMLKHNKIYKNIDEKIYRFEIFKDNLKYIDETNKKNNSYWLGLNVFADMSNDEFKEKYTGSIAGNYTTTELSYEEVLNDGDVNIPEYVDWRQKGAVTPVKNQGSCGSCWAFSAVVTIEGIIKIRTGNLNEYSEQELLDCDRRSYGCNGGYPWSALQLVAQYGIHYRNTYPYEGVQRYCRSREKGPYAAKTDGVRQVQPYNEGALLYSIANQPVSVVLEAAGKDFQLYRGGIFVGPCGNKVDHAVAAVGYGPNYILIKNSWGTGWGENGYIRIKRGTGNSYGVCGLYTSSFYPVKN
# [2] = target: Cytochrome P450 2D6 (Homo sapiens) (UniProt P10635); test: Cytochrome P450 family 2 subfamily D member 6 (CYP2D6) small molecule antagonists: luciferase biochemical (cell-free) qHTS assay (AID 1645840; active means well fitted curve in the direction sought with a large enough effect in the repeat runs; an effect the other way counts as inactive or inconclusive; further: nearly all actives have a fitted effect of over 55% in size; further: potency means the concentration at half of the fitted maximal effect); conditions: P450-Glo CYP2D6 enzyme, luciferin luminescence, 1 h; series mostly up to 57.4 µM
# Chain of Cytochrome P450 2D6 (Homo sapiens) (P10635 whole entry, looked up): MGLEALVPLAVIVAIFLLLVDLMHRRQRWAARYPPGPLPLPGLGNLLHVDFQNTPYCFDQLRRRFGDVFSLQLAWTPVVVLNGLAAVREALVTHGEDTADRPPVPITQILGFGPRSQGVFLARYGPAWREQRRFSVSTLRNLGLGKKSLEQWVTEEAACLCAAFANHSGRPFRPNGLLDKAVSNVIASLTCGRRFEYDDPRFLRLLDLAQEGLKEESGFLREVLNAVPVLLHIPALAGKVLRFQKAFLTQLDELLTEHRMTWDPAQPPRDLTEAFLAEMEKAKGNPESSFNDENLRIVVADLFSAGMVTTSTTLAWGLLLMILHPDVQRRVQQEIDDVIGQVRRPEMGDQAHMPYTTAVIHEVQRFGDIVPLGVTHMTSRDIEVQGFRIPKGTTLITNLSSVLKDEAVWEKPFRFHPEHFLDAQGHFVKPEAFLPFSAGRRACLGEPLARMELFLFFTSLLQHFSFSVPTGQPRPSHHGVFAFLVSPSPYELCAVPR
# Procedure, shortened: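 P450-Glo CYP2D6 system: proluciferin substrate converted by enzyme to luciferin, read by luminescence proportional to activity. Enzyme-substrate mix with compound 10 min at room temperature, then NADPH regeneration 1 h before detection reagent.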
# [3] = target: Cytochrome P450 2C9 (Homo sapiens) (UniProt P11712); test: Cytochrome P450 family 2 subfamily C member 9 (CYP2C9) small molecule antagonists: luciferase biochemical (cell-free) qHTS assay (AID 1645842; active means well fitted curve in the direction sought with a large enough effect in the repeat runs; an effect the other way counts as inactive or inconclusive; further: nearly all actives have a fitted effect of over 55% in size; further: potency means the concentration at half of the fitted maximal effect); conditions: P450-Glo CYP2C9 enzyme assay, luciferin luminescence; series mostly up to 57.4 µM
# Chain of Cytochrome P450 2C9 (Homo sapiens) (P11712 whole entry, looked up): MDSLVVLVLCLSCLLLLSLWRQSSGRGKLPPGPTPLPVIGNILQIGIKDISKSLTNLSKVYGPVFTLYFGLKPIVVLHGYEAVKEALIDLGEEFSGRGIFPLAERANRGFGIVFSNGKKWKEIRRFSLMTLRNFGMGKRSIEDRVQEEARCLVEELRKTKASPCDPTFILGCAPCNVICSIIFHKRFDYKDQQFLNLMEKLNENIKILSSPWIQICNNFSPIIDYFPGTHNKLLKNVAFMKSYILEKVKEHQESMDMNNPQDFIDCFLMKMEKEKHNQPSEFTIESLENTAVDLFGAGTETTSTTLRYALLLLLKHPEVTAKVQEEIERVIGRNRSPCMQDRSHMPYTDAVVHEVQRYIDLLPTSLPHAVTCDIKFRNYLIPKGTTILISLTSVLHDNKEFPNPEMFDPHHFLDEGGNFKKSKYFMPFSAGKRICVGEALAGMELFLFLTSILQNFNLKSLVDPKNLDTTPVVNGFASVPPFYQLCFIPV
# Procedure, shortened: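 P450-Glo CYP2C9 system: proluciferin substrate with enzyme in mix containing 0.4% BSA, 10 min at room temperature, then NADPH regeneration solution added and incubated 1 h at 37C. Detection reagent stopped reaction; luminescence read after 20 min as RLU.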
# [4] = Primary qHTS for inhibitors of nuclear receptor binding SET domain protein 2 (NSD2) in an isogenic RCH-ACV NSD2 p.E1099K mutant (9B) (AID 1645876; active means well fitted curve in the direction sought with a large enough effect; an effect the other way counts as inactive or inconclusive; further: nearly all actives have a fitted effect of over 70% in size; further: potency means the concentration at half of the fitted maximal effect); conditions: RCH-ACV NSD2 E1099K (9B) viability, CellTiter-Glo, 72 h; series mostly up to 44.9 µM
# [5] = Primary qHTS for inhibitors of nuclear receptor binding SET domain protein 2 (NSD2) in an RCH-ACV wild type WT cells (2C) (AID 1645877; active means well fitted curve in the direction sought with a large enough effect; an effect the other way counts as inactive or inconclusive; further: nearly all actives have a fitted effect of over 70% in size; further: potency means the concentration at half of the fitted maximal effect); conditions: RCH-ACV (leukaemia line) NSD2 WT (2C) viability, CellTiter-Glo, 72 h; series mostly up to 44.9 µM
# [6] = Confirmatory qHTS to identify inhibitors of SARS-CoV-2 cell entry (AID 1645844); conditions: SARS-CoV-2 pseudotyped particle cell entry, luciferase; series mostly up to 57.2 µM; further: nearly all actives have a fitted effect of over 45% in size; further: potency means the concentration at half of the fitted maximal effect
# Procedure, shortened: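 Luminescence entry read-out after 48 h: spike-pseudotyped MLV particles (Wuhan-Hu-1, 19-aa C-terminal truncation) added to compound-pretreated (1 h) HEK293-ACE2 cells; Data were normalised to bald PP and spike PP wells.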
# [7] = Primary qHTS to identify inhibitors of SARS-CoV-2 cell entry (AID 1645846); conditions: SARS-CoV-2 pseudovirus cell entry assay, luminescence; activity change, negative = inhibition: at 57.1 µM (top of the series) unless noted; series mostly up to 57.1 µM; further: nearly all actives have a fitted effect of over 45% in size; further: potency means the concentration at half of the fitted maximal effect
# Procedure, shortened: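 Inhibition of spike-mediated entry was scored in human ACE2-transfected Expi293F cells. Particles were MLV-pseudotyped with Wuhan-Hu-1 S carrying a 19-aa C-terminal deletion; signal was luciferase after two days, scaled between spike PP and fusion-protein-free PP.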
# [8] = Cytotoxicity counterscreen for inhibitors of SARS-CoV-2 cell entry (AID 1645845); conditions: cell viability (SARS-CoV-2 entry assay cells); series mostly up to 57.1 µM; further: nearly all actives have a fitted effect of over 50% in size; further: potency means the concentration at half of the fitted maximal effect
# Procedure, shortened: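 ATP-content luminescence (ATPLite 1step, 15 min RT) read after 48 h compound exposure of Expi293F cells stably expressing human ACE2; normalized to cells-only wells and media-only wells.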
# [9] = target: Cytochrome P450 3A4 (Homo sapiens) (UniProt P08684); test: Cytochrome P450 family 3 subfamily A member 4 (CYP3A4) small molecule antagonists: luciferase qHTS assay (AID 1645841; active means well fitted curve in the direction sought with a large enough effect in the repeat runs; an effect the other way counts as inactive or inconclusive; further: nearly all actives have a fitted effect of over 45% in size); conditions: P450-Glo CYP3A4 enzyme assay, luciferin luminescence; series mostly up to 57.4 µM
# Chain of Cytochrome P450 3A4 (Homo sapiens) (P08684 whole entry, looked up): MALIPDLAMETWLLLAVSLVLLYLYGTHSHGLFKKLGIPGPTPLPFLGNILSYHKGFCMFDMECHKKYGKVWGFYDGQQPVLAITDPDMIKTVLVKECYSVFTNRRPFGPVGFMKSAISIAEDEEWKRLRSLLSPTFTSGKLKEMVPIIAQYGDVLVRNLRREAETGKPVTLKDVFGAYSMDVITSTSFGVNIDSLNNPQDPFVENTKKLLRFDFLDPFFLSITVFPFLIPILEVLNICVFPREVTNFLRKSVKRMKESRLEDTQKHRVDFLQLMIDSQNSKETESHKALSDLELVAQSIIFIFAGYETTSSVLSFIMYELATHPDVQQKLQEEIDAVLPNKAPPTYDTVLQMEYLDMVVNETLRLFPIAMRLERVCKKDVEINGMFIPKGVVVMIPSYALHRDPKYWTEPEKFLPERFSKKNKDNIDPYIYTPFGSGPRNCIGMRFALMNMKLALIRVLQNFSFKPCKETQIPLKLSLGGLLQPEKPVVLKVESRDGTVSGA
# Procedure, shortened: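 Luminescent CYP3A4 activity readout: compounds plus enzyme-substrate mix 10 min at room temperature, reaction started with NADPH regenerating system for 1 h, stopped with detection reagent, read after 20 min. Ketoconazole served as control.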
smiles,measurement,setting,value
NC(N)=NOCCC(N)C(=O)O (stereo unspecified),Potency,[1],inactive
same,Potency,Papain (Carica papaya),inactive
CCOCCOC(C)=O,Potency,[2],inactive
same,Potency,[3],inactive
same,Potency,[4],inactive
same,Potency,[5],inactive
CN(c1ncccc1CNc1nc(Nc2ccc3c(c2)CC(=O)N3)ncc1C(F)(F)F)S(C)(=O)=O,Potency,[6],0.857 µM (active)
same,Potency,[7],3.16 µM (active)
CS(=O)(=O)c1cccc(CNc2nc(Nc3ccc4c(c3)CCC(=O)N4)ncc2C(F)(F)F)c1,Potency,[6],0.192 µM (active)
CCCS(=O)(=O)Nc1ccc(F)c(C(=O)c2c[nH]c3ncc(-c4ccc(Cl)cc4)cc23)c1F,Potency,[6],0.0681 µM (active)
same,Potency,[8],inactive
same,"activity change, negative = inhibition",[7],-8.78%
CC(=O)Nc1ccc([C@H](C)C(=O)Nc2ncc(C(C)C)s2)cc1,Potency,[6],4.82 µM (active)
same,Potency,[7],3.55 µM (active)
CC1(N2CCC(n3c([C@@H]4CCCNC4)nc4ccccc43)CC2)CCCCCCC1,Potency,[3],inactive
same,Potency,[7],5.01 µM (active)
same,Potency,[4],8.17 µM (active) and 14.8 µM (active)
same,Potency,[5],7.28 µM (active) and 13.2 µM (active)
NC(=O)c1ccc(-c2nc(-c3ccc4c(c3)OCO4)c(-c3ccccn3)[nH]2)cc1,Potency,[8],inactive
N#CCNC(=O)c1ccc(-c2ccnc(Nc3ccc(N4CCOCC4)cc3)n2)cc1,Potency,[6],9.61 µM (active)
same,Potency,[8],31.6 µM (active)
same,Potency,[7],10 µM (active)
O=[N+]([O-])c1c(Cl)c(Cl)cc(Cl)c1Cl,Potency,[2],inactive
same,Potency,[3],inactive
same,Potency,[4],inactive
same,Potency,[5],inactive
O=C(c1cc(Cc2n[nH]c(=O)c3ccccc23)ccc1F)N1CCN(C(=O)C2CC2)CC1,Potency,[6],27.1 µM (active)
same,Potency,[8],inactive
Cc1cnc(-c2cnc(NCCNc3ccc(C#N)cn3)nc2-c2ccc(Cl)cc2Cl)[nH]1,Potency,[8],inactive
Cc1cccc(-c2[nH]c(C(C)(C)C)nc2-c2ccc3nccnc3c2)n1,Potency,[8],inactive
CC(C)[C@H](C(=O)Nc1ccc(C(=O)NO)cc1)c1ccccc1,Potency,[6],inactive
same,"activity change, negative = inhibition",[7],-95.5%
O=C1C(I)=CC(=C(c2cc(I)c(O)c(I)c2)c2ccccc2C(=O)O)C=C1I,Potency,[2],9.77 µM (active)
same,Potency,[3],3.09 µM (active)
same,Potency,[4],inactive
same,Potency,[5],inactive
COCCOCCO,Potency,[2],inactive
same,Potency,[3],inactive
same,Potency,[5],inactive
NC(=O)c1c(OCc2c(F)cc(Br)cc2F)nsc1NC(=O)NCCCCN1CCCC1,Potency,[8],inactive
COc1cccc2c1CCCC2CCCN1CCN(C2CCCCC2)CC1 (stereo unspecified),Potency,[8],inactive
Cc1cc(Nc2cc(N3CCN(C)CC3)nc(Sc3ccc(NC(=O)C4CC4)cc3)n2)n[nH]1,Potency,[6],0.121 µM (active)
O=C(O)c1ccc2c(c1)nc(Nc1cccc(Cl)c1)c1ccncc12,Potency,[6],2.15 µM (active)
CC(=O)c1c(C)c2cnc(Nc3ccc(N4CCNCC4)cn3)nc2n(C2CCCC2)c1=O,Potency,[6],17.1 µM (active)
same,Potency,[8],inactive
O=C(O)CCCOc1ccc(Cl)cc1Cl,Potency,[2],inactive
same,Potency,[4],inactive
same,Potency,[5],inactive
COc1cc(Nc2ncc3c(n2)-c2ccc(Cl)cc2C(c2c(F)cccc2OC)=NC3)ccc1C(=O)O,Potency,[6],0.0108 µM (active)
same,Potency,[8],inactive
same,"activity change, negative = inhibition",[7],-83%
CC1(C)Cc2c(-c3ccccc3)c(-c3ccc(Cl)cc3)c(CC(=O)O)n2C1,Potency,[8],inactive
Oc1ccc2c3c1O[C@H]1[C@@H](O)C=C[C@H]4[C@@H](C2)NCC[C@@]341,Potency,[3],inactive
same,Potency,[4],28.1 µM (active)
same,Potency,[5],39.7 µM (active)
c1cc2ccc3cccc4ccc(c1)c2c34,Potency,[2],inactive
same,Potency,[3],inactive
same,Potency,[4],inactive
same,Potency,[5],inactive
CNC(=O)c1cc(Oc2ccc(NC(=O)Nc3ccc(Cl)c(C(F)(F)F)c3)c(F)c2)ccn1,Potency,[6],8.57 µM (active)
CN1CC[C@@H](c2c(O)cc(O)c3c(=O)cc(-c4ccccc4Cl)oc23)[C@@H](O)C1,Potency,[6],1.21 µM (active)
O=c1[nH]c(-c2ccc(C(F)(F)F)cc2)nc2c1CSCC2,Potency,[6],9.61 µM (active)
Cc1n[nH]c(C)c1Cc1sc2c(c1C(=O)N1C[C@H](O)CO1)c(=O)n(C)c(=O)n2CC(C)C,Potency,[6],0.393 µM (active)
same,Potency,[8],inactive
Cc1ccc(C(N)=O)cc1Nc1nccc(-c2cn(C(C)C)c3cnccc23)n1,Potency,[6],1.71 µM (active)
C=CCC1=C(C)C(OC(=O)C2C(C=C(C)C)C2(C)C)CC1=O (stereo unspecified),Potency,[2],23.8 µM (active)
same,Potency,[3],5.02 µM (active)
same,Potency,[4],24.3 µM (active)
same,Potency,[5],34.4 µM (active)
CC[N+]1(CCOC(=O)C(O)(c2ccccc2)c2ccccc2)CCCCC1,Potency,[9],inactive
same,Potency,[3],inactive
same,Potency,[8],inactive
same,"activity change, negative = inhibition",[7],-23.2%
same,Potency,[4],inactive
same,Potency,[5],inactive
CC(C)(C)c1cnc(CSc2cnc(NC(=O)C3CCNCC3)s2)o1,Potency,[6],4.29 µM (active)
CC(=O)NC(C)c1ccc(Oc2ccc(OC(C)C)cc2)cc1 (stereo unspecified),Potency,[8],inactive
Cc1cc(Nc2nc(N[C@@H](C)c3ncc(F)cn3)ncc2Cl)n[nH]1,Potency,[6],2.71 µM (active)
same,Potency,[8],inactive
C=CC(=O)Nc1cc2c(Nc3ccc(F)c(Cl)c3)ncnc2cc1C#CC(C)(C)N1CCN(C)CC1,Potency,[8],25.1 µM (active)
CC(C)C(=O)Nc1ncc(-c2cc(C(F)F)nn2-c2c(Cl)cccc2Cl)s1,Potency,[8],inactive
